Reference: PubChem BioAssay (NCI)
About 83,000 compounds went through this panel and 20% of them were active in at least one assay; those are over-represented in the sample as a whole.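 The endpoint reported here, percent growth, reads 100 for growth as untreated, 0 for no net growth and -100 for all cells dead.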 Calls of active or inactive are those of the source. Rule for the calls: active = growth percent below 10; inactive = the rest.

Assays:
Test in all cases: NCI-60 one-dose screen, 48 h (100 = growth as untreated, 0 = no growth, -100 = all killed)
Conditions in all cases: 10 µM
[1] = test system: NCI-H23 lung
[2] = test system: NCI-H226 lung
[3] = test system: NCI-H322M lung
[4] = test system: HOP-62 NSCLC
[5] = test system: NCI-H460 lung
[6] = test system: HOP-92 NSCLC
[7] = test system: NCI-H522 lung
[8] = test system: A549/ATCC NSCLC
[9] = test system: 786-0 renal
[10] = test system: COLO 205 colon
[11] = test system: DU-145 prostate
[12] = test system: K-562 leukemia
[13] = test system: MALME-3M melanoma
[14] = test system: MDA-MB-231 breast
[15] = test system: RXF 393 renal
[16] = test system: SF-268 CNS
[17] = test system: SF-295 CNS
[18] = test system: SF-539 CNS
[19] = test system: UACC-257 melanoma
[20] = test system: M14 melanoma

Measured: growth

CCc1ccc(Nc2cc(C)nc3nc(C)nn23)cc1
active: [1] 3.75% | [5] -43.3% | [6] -3% | [7] -14.6% | [8] -17.6% | [10] -96.4% | [12] -24.3% | [13] -90.2% | [14] -58.3% | [15] -66.5% | [18] 0.337% | [19] -84.8% | [20] -93.6%
inactive: [2] 62.1% | [3] 61.7% | [4] 26.8% | [9] 34.8% | [11] 29.5% | [16] 37.8% | [17] 33.1%

CCC(O)c1ccc(Br)cc1NC(=O)c1cccc(Cl)c1 (stereo not given)
active: [2] -1.35% | [5] 3.22% | [8] 4.24% | [12] 8.78% | [13] -3.37% | [14] -1.69% | [17] 9.43% | [18] 2.67% | [19] 7.67% | [20] 0.116%
inactive: [1] 28% | [3] 29.4% | [4] 28% | [6] 48.6% | [7] 24.2% | [9] 18.1% | [10] 93.9% | [11] 27.9% | [15] 16.3% | [16] 18.7%

COc1ccc(Nc2nc(NCc3ccccc3)c3ccccc3n2)cc1
active: [2] 6.99% | [4] -48% | [5] 3.09% | [6] -4.85%
inactive: [1] 77.3% | [3] 41.1% | [7] 50.1% | [8] 21.9% | [9] 33.9% | [10] 43.6% | [11] 79.6% | [12] 55.5% | [13] 39.7% | [14] 41% | [15] 14.5% | [16] 31.3% | [17] 19.6% | [18] 60.9% | [19] 76.5% | [20] 76.9%

C#C[C@]1(O)CC[C@H]2[C@@H]3CC[C@H]4CC(F)(F)CC[C@]4(C)[C@H]3CC[C@@]21C
inactive: [1] 95.5% | [2] 90.4% | [3] 89% | [4] 67.5% | [5] 83.9% | [6] 93.8% | [7] 105% | [8] 77.2% | [9] 101% | [10] 90.9% | [11] 61.2% | [12] 76.2% | [13] 88% | [14] 101% | [15] 86.4% | [16] 92.9% | [17] 69.1% | [18] 54.6% | [19] 78.3% | [20] 80.4%

COC(=O)[C@]12CC[C@@H](C)[C@H](C)[C@@H]1C1=CC[C@@H]3[C@@]4(C)CC(=O)[C@H](O)[C@@]5(C)COC(=C45)C[C@@]3(C)[C@]1(C)CC2
active: [1] -66.5% | [2] -74.7% | [3] -73.4% | [4] -74.7% | [5] -51.8% | [6] -83.2% | [7] -76.3% | [8] -60.4% | [9] -76.5% | [10] -80.6% | [11] -85.7% | [12] -24.9% | [13] -75.7% | [14] -72.5% | [15] -87.6% | [16] -67.2% | [17] -77.8% | [18] -52.1% | [19] -75.1% | [20] -66.3%

Cc1ccc(-n2c(-c3cc4c([nH]c5ccccc54)c(-c4cccc(O)c4)n3)n[nH]c2=S)cc1
inactive: [1] 22.9% | [6] 34.3% | [9] 10.8% | [10] 17.8% | [13] 41.3%
active: [2] -27.1% | [3] -2.32% | [4] -24% | [5] 4.05% | [7] -39.9% | [8] 2.93% | [11] -16.6% | [12] 9.64% | [14] -1.15% | [15] -50.5% | [16] 9.02% | [17] -17.2% | [18] -27.3% | [19] 2.43% | [20] -40.1%

O=C(Nc1cccc(Cl)c1)OCC(COC(=O)Nc1cccc(Cl)c1)(COC(=O)Nc1cccc(Cl)c1)[N+](=O)[O-]
inactive: [1] 22.9% | [2] 66.4% | [3] 45.8% | [4] 41.8% | [5] 17.9% | [6] 18.6% | [7] 27.4% | [8] 26.2% | [9] 32.8% | [10] 35.5% | [11] 44.2% | [12] 26.4% | [13] 59% | [14] 40.3% | [15] 57.1% | [16] 35.4% | [17] 20.8% | [18] 59.5% | [19] 52.3% | [20] 24.4%

COc1ccc(C(C)=O)cc1N1C(=O)C2C(C1=O)C1(c3ccccc3)C(=O)C2(c2ccccc2)C(c2ccc(C)cc2)=C1c1ccc(C)cc1 (stereo not given)
inactive: [1] 42.8% | [2] 32.9% | [3] 27.6% | [4] 33.4% | [6] 49.6% | [7] 21.2% | [9] 22.1% | [10] 23.4% | [11] 19.1% | [12] 11.7% | [13] 17% | [14] 12.3% | [16] 13.8% | [18] 11.4% | [19] 16.2%
active: [5] 4.54% | [8] 6.68% | [15] -4.28% | [17] 1.18% | [20] -28.1%

C#CCNCCN1C(=O)c2ccc3c4c(ccc(c24)C1=O)C(=O)N(CCNCC#C)C3=O
inactive: [1] 23.8% | [2] 20.9% | [3] 28.7% | [4] 48.4% | [5] 12.8% | [6] 91.2% | [7] 26.3% | [8] 29.2% | [9] 43.1% | [11] 54.7% | [12] 25% | [14] 58% | [15] 52.1% | [16] 47.9% | [17] 27% | [18] 47.7% | [19] 14.4% | [20] 32.6%
active: [10] -77.3% | [13] -12.9%

Cc1cnc(C=O)c2cccc([N+](=O)[O-])c12
inactive: [1] 98.7% | [2] 77.7% | [3] 103% | [4] 91.7% | [5] 106% | [6] 61.2% | [7] 96% | [8] 104% | [9] 99.7% | [10] 106% | [11] 92.3% | [12] 51.3% | [13] 81.1% | [14] 93.4% | [15] 93.1% | [16] 88.5% | [17] 89.9% | [18] 90.1% | [19] 107% | [20] 95.9%

CCN(CC)c1ccc(/C=C/C2=[N+](C)c3ccccc3C2(C)C)c(C)c1
active: [4] 5.39% | [5] 2.94% | [6] -19.5% | [7] -14.4% | [8] 9.85% | [10] -58.4% | [12] 6.13% | [13] -33.4% | [14] -1.06% | [17] 4.27% | [19] -15.9%
inactive: [1] 11.1% | [2] 17.7% | [3] 27.6% | [9] 13.1% | [11] 20.3% | [15] 29.5% | [16] 22.7% | [18] 18% | [20] 10.5%

O=C1/C(=C/c2ccc(O)cc2)Oc2ccc(Cl)cc21
inactive: [1] 71.4% | [2] 68.8% | [3] 82.8% | [4] 85.6% | [5] 79.6% | [6] 67.1% | [8] 79.7% | [9] 71.4% | [10] 109% | [11] 114% | [12] 96% | [13] 82.4% | [14] 60.1% | [15] 65.6% | [16] 93% | [17] 89.9% | [18] 66.7% | [19] 79% | [20] 93.9%
active: [7] -65%

CCc1cc2n(n1)-c1ncc(C(=O)OC)cc1Oc1ccccc1-2
inactive: [1] 104% | [2] 99.8% | [3] 108% | [4] 95.4% | [5] 104% | [6] 86.2% | [7] 94.2% | [8] 91.4% | [9] 100% | [10] 116% | [11] 111% | [12] 102% | [13] 120% | [14] 102% | [15] 114% | [16] 103% | [17] 101% | [18] 97.9% | [19] 104% | [20] 108%

COC(=O)C1(C(=O)OC)C2C(=O)C3C(C21)C3(C(=O)OC(C)(C)C)C(=O)OC(C)(C)C (stereo not given)
inactive: [1] 107% | [2] 89.5% | [3] 108% | [4] 99.9% | [5] 113% | [6] 97.8% | [7] 111% | [8] 109% | [9] 102% | [10] 115% | [11] 118% | [12] 103% | [13] 115% | [14] 121% | [15] 105% | [16] 111% | [17] 103% | [18] 115% | [19] 107% | [20] 104%

O=[N+]([O-])c1ccc(-c2nc(Cl)c3c(n2)CCCC3)o1
inactive: [1] 88.5% | [2] 63.6% | [3] 102% | [4] 64% | [5] 34% | [6] 85.2% | [8] 83% | [9] 107% | [10] 68.5% | [11] 31.4% | [12] 73.2% | [13] 41.4% | [14] 109% | [15] 93.8% | [16] 88.5% | [17] 115% | [18] 94.6% | [19] 82.5% | [20] 71.3%
active: [7] -41.3%

O=NN(CCCl)C(=O)Nc1ccc(NC(=O)N(CCCl)N=O)cc1
inactive: [1] 107% | [2] 96.5% | [3] 112% | [4] 105% | [5] 88.7% | [6] 84.8% | [7] 114% | [8] 82.8% | [9] 61.3% | [10] 105% | [11] 111% | [12] 92.6% | [13] 105% | [14] 109% | [15] 109% | [16] 61.2% | [17] 74% | [18] 19.7% | [19] 85.7% | [20] 93.1%
